# In PubChem BioAssay AID1159580 (chemical genetic matrix, 2015):
# Hit rate of the full screen: of about 5,500 compounds, about 2,000 (36%) were called active. Roughly 18% stayed inconclusive and do not appear here. The list shows a part of the results. Values without a mark were called inactive. Cut-off read from the data, not from the text of the source: active = normalized growth mostly below about 0.91 (no sharp cut-off); inconclusive = no clear call, values can overlap the other calls; inactive = mostly above about 0.92.
# Assay: chemical genetic growth profiling, strain panel (AID 1159580);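 note: tested at 20 µM; growth read once vehicle control cultures reached saturation at 30 °C; 1 = growth at the plate median or of vehicle wells; lower values mean less growth of the strain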
# Conditions: S. cerevisiae deletion strains, growth OD
# [1] = locus YAL013W, strain DEP1, hits give low values
# [2] = locus YBR229C, strain ROT2, hits give low values
# [3] = locus YCL061C, strain MRC1, hits give low values
# [4] = locus YDL101C, strain DUN1, hits give low values
# [5] = locus YDR150W, strain NUM1, hits give low values
# [6] = locus YEL061C, strain CIN8, hits give low values
# [7] = locus YGR078C, strain PAC10, hits give low values
# [8] = locus YHR030C, strain SLT2, hits give low values
# [9] = locus YHR087W, strain rtc3, hits give low values
# [10] = locus YJR043C, strain POL32, hits give low values
# [11] = locus YJR075W, strain HOC1, hits give low values
# [12] = locus YKL190W, strain CNB1, hits give low values
# [13] = locus YLR039C, strain RIC1, hits give low values
# [14] = locus YLR058C, strain SHM2 (second series), hits give low values
# [15] = locus YLR085C, strain ARP6, hits give low values
# [16] = locus YLR262C, strain YPT6, hits give low values
# [17] = locus YML094W, strain GIM5, hits give low values
# [18] = locus YMR219W, strain ESC1, hits give low values
# [19] = locus YMR263W, strain SAP30, hits give low values
# [20] = locus YNL153C, strain GIM3, hits give low values
# [21] = locus YNL298W, strain CLA4 (second series), hits give low values
# [22] = locus YNL322C, strain KRE1, hits give low values
# [23] = locus YNR030W, strain Alg12, hits give low values
# [24] = locus YPL055C, strain LGE1, hits give low values
# [25] = locus YPL241C, strain CIN2, hits give low values
# [26] = locus YPR135W, strain CTF4, hits give low values
# [27] = locus YAR019C, strain CDC15, hits give low values
# [28] = locus YBL105C, strain PKC1, hits give low values
# [29] = locus YBR135W, strain CKS1, hits give low values
# [30] = locus YBR136W, strain MEC1, hits give low values
# [31] = locus YBR160W, strain CDC28, hits give low values
# [32] = locus YDL017W, strain CDC7, hits give low values
# [33] = locus YDL028C, strain MPS1, hits give low values
# [34] = locus YDL108W, strain KIN28, hits give low values
# [35] = locus YDL132W, strain cdc53, hits give low values
# [36] = locus YDL214C, strain PRR2, hits give low values
# [37] = locus YDR052C, strain DBF4, hits give low values
# [38] = locus YDR054C, strain cdc34, hits give low values
# [39] = locus YDR226W, strain ADK1, hits give low values
# [40] = locus YDR477W, strain SNF1, hits give low values
# [41] = locus YER123W, strain YCK3, hits give low values
# [42] = locus YER133W, strain GLC7, hits give low values
# [43] = locus YFL009W, strain cdc4, hits give low values
# [44] = locus YFL029C, strain CAK1, hits give low values
# [45] = locus YFR003C, strain YPI1, hits give low values
# [46] = locus YFR019W, strain FAB1, hits give low values
# [47] = locus YFR028C, strain CDC14, hits give low values
# [48] = locus YGR040W, strain KSS1, hits give low values
# [49] = locus YGR052W, strain FMP48, hits give low values
# [50] = locus YGR092W, strain DBF2, hits give low values
# [51] = locus YHR079C, strain IRE1, hits give low values
# [52] = locus YHR082C, strain KSP1, hits give low values
# [53] = locus YHR205W, strain SCH9, hits give low values
# [54] = locus YIL147C, strain SLN1, hits give low values
# [55] = locus YJL095W, strain BCK1, hits give low values
# [56] = locus YJL128C, strain PBS2, hits give low values
# [57] = locus YJL157C, strain FAR1, hits give low values
# [58] = locus YJR016C, strain ILV3, hits give low values
# [59] = locus YJR066W, strain TOR1 (second series), hits give low values
# [60] = locus YJR066W, strain TOR1, hits give low values
# [61] = locus YKL048C, strain ELM1, hits give low values
# [62] = locus YKL067W, strain YNK1, hits give low values
# [63] = locus YKL101W, strain HSL1, hits give low values
# [64] = locus YKL193C, strain SDS22, hits give low values
# [65] = locus YKL203C, strain TOR2, hits give low values
# [66] = locus YLR113W, strain HOG1, hits give low values
# [67] = locus YLR133W, strain CKI1, hits give low values
# [68] = locus YLR403W, strain SFP1, hits give low values
# [69] = locus YML070W, strain DAK1, hits give low values
# [70] = locus YMR001C, strain CDC5, hits give low values
# [71] = locus YMR205C, strain PFK2 (second series), hits give low values
# [72] = locus YMR277W, strain FCP1, hits give low values
# [73] = locus YNL006W, strain LST8, hits give low values
# [74] = locus YNL020C, strain ARK1, hits give low values
# [75] = locus YNL161W, strain CBK1, hits give low values
# [76] = locus YNL183C, strain NPR1, hits give low values
# [77] = locus YNL207W, strain RIO2, hits give low values
# [78] = locus YNL222W, strain SSU72, hits give low values
# [79] = locus YNL307C, strain MCK1 (second series), hits give low values
# [80] = locus YOL078W, strain AVO1, hits give low values
# [81] = locus YOL136C, strain PFK27, hits give low values
# [82] = locus YOR061W, strain CKA2, hits give low values
# [83] = locus YOR119C, strain RIO1, hits give low values
# [84] = locus YOR231W, strain MKK1, hits give low values
# [85] = locus YOR329C, strain SCD5, hits give low values
# [86] = locus YPL031C, strain PHO85, hits give low values
# [87] = locus YPL153C, strain RAD53, hits give low values
# [88] = locus YPL204W, strain HRR25, hits give low values
# [89] = locus YPL209C, strain IPL1, hits give low values
# [90] = locus YPL256C, strain CLN2, hits give low values
# [91] = locus YPR025C, strain CCL1, hits give low values
# [92] = locus YPR106W, strain ISR1, hits give low values
# [93] = locus YPR111W, strain DBF20, hits give low values
# [94] = strain NNK1, hits give low values
# [95] = strain TSCII, hits give low values
smiles,measurement,setting,value
Cc1onc(-c2c(Cl)cccc2Cl)c1C(=O)OCC(F)(F)F,normalized growth,[1],1.01
same,normalized growth,[2],1.01
same,normalized growth,[3],1.02
same,normalized growth,[4],0.984
same,normalized growth,[5],0.982
same,normalized growth,[6],1
same,normalized growth,[7],0.99
same,normalized growth,[8],1.05
same,normalized growth,[9],0.986
same,normalized growth,[10],0.99
same,normalized growth,[11],1
same,normalized growth,[12],1
same,normalized growth,[13],0.955
same,normalized growth,[14],1.01
same,normalized growth,[15],0.971
same,normalized growth,[16],0.942
same,normalized growth,[17],1.01
same,normalized growth,[18],0.997
same,normalized growth,[19],1
same,normalized growth,[20],1.02
same,normalized growth,[21],1.02
same,normalized growth,[22],1
same,normalized growth,[23],0.985
same,normalized growth,[24],1.01
same,normalized growth,[25],1.04
same,normalized growth,[26],0.989
Cc1onc(-c2ccccc2)c1NC(=O)Nc1c(Cl)cccc1Cl,normalized growth,[1],0.995
same,normalized growth,[2],0.983
same,normalized growth,[3],0.963
same,normalized growth,[4],0.988
same,normalized growth,"locus YDL134C, strain PPH21, hits give low values",0.996
same,normalized growth,[5],0.973
same,normalized growth,[6],0.991
same,normalized growth,[7],1
same,normalized growth,"locus YGR229C, strain SMI1, hits give low values",0.996
same,normalized growth,[8],0.811
same,normalized growth,[9],0.975
same,normalized growth,[10],0.969
same,normalized growth,[11],0.975
same,normalized growth,[12],1
same,normalized growth,[13],0.668 (active)
same,normalized growth,[14],0.988
same,normalized growth,[15],0.946
same,normalized growth,[16],0.572 (active)
same,normalized growth,[17],0.949
same,normalized growth,[18],0.991
same,normalized growth,[19],0.999
same,normalized growth,[20],1.01
same,normalized growth,[21],0.974
same,normalized growth,[22],0.976
same,normalized growth,[23],0.983
same,normalized growth,"locus YOL006C, strain TOP1, hits give low values",0.803
same,normalized growth,[24],0.997
same,normalized growth,[25],0.941
same,normalized growth,[26],0.933
Cc1onc(-c2c(F)cccc2Cl)c1C(=O)NNc1cc(Cl)cc(Cl)c1,normalized growth,[27],0.987
same,normalized growth,[28],0.984
same,normalized growth,[29],0.987
same,normalized growth,[30],0.985
same,normalized growth,[31],0.976
same,normalized growth,[32],0.989
same,normalized growth,[33],0.986
same,normalized growth,[4],0.987
same,normalized growth,[34],0.976
same,normalized growth,[35],0.989
same,normalized growth,[36],0.902
same,normalized growth,[37],0.99
same,normalized growth,[38],0.982
same,normalized growth,[39],0.991
same,normalized growth,[40],0.931
same,normalized growth,[41],0.864
same,normalized growth,[42],0.937
same,normalized growth,[43],0.979
same,normalized growth,[44],0.977
same,normalized growth,[45],0.987
same,normalized growth,[46],0.908
same,normalized growth,[47],0.976
same,normalized growth,[48],0.894
same,normalized growth,[49],0.951
same,normalized growth,[50],0.937
same,normalized growth,[8],0.962
same,normalized growth,[51],0.939
same,normalized growth,[52],0.964
same,normalized growth,[53],0.89
same,normalized growth,[54],0.989
same,normalized growth,[55],0.942
same,normalized growth,[56],0.956
same,normalized growth,[57],0.916
same,normalized growth,[58],0.988
same,normalized growth,[59],0.883
same,normalized growth,[60],0.984
same,normalized growth,[61],0.878
same,normalized growth,[62],0.927
same,normalized growth,[63],0.894
same,normalized growth,[64],0.98
same,normalized growth,[65],0.992
same,normalized growth,[66],0.798 (active)
same,normalized growth,[67],0.906
same,normalized growth,[68],0.901
same,normalized growth,[69],0.89
same,normalized growth,[70],0.98
same,normalized growth,[71],0.936
same,normalized growth,[72],0.983
same,normalized growth,[73],0.984
same,normalized growth,[74],0.914
same,normalized growth,[75],0.979
same,normalized growth,[76],0.935
same,normalized growth,[77],0.987
same,normalized growth,[78],0.988
same,normalized growth,[79],0.879
same,normalized growth,[80],0.978
same,normalized growth,[81],0.884
same,normalized growth,[82],0.908
same,normalized growth,[83],0.972
same,normalized growth,[84],0.889
same,normalized growth,[85],0.984
same,normalized growth,[86],0.936
same,normalized growth,[87],0.928
same,normalized growth,[88],0.918
same,normalized growth,[89],0.979
same,normalized growth,[90],0.839 (active)
same,normalized growth,[91],0.98
same,normalized growth,[92],0.956
same,normalized growth,[93],0.955
same,normalized growth,[94],0.955
same,normalized growth,[95],0.986
CCCCCCCCCCCC(=O)NOC(=O)c1c(-c2c(Cl)cccc2Cl)noc1C,normalized growth,[27],0.984
same,normalized growth,[28],0.986
same,normalized growth,[29],0.984
same,normalized growth,[30],0.985
same,normalized growth,[31],0.998
same,normalized growth,[32],0.986
same,normalized growth,[33],0.988
same,normalized growth,[4],0.999
same,normalized growth,[34],0.982
same,normalized growth,[35],0.986
same,normalized growth,[36],0.948
same,normalized growth,[37],0.997
same,normalized growth,[38],0.988
same,normalized growth,[39],0.981
same,normalized growth,[40],0.818
same,normalized growth,[41],0.656
same,normalized growth,[42],0.779
same,normalized growth,[43],0.99
same,normalized growth,[44],0.989
same,normalized growth,[45],0.984
same,normalized growth,[46],0.874
same,normalized growth,[47],0.996
same,normalized growth,[48],0.838
same,normalized growth,[49],0.641
same,normalized growth,[50],0.586
same,normalized growth,[8],0.139 (active)
same,normalized growth,[51],0.139 (active)
same,normalized growth,[52],0.9
same,normalized growth,[53],0.586
same,normalized growth,[54],0.984
same,normalized growth,[55],0.117 (active)
same,normalized growth,[56],1
same,normalized growth,[57],0.909
same,normalized growth,[58],0.984
same,normalized growth,[59],0.451 (active)
same,normalized growth,[60],0.583
same,normalized growth,[61],0.995
same,normalized growth,[62],0.944
same,normalized growth,[63],0.961
same,normalized growth,[64],0.979
same,normalized growth,[65],0.66 (active)
same,normalized growth,[66],0.415 (active)
same,normalized growth,[67],0.905
same,normalized growth,[68],0.553 (active)
same,normalized growth,[69],0.692
same,normalized growth,[70],0.982
same,normalized growth,[71],0.935
same,normalized growth,[72],0.977
same,normalized growth,[73],0.992
same,normalized growth,[74],0.915
same,normalized growth,[75],0.992
same,normalized growth,[76],0.571 (active)
same,normalized growth,[77],0.966
same,normalized growth,[78],0.988
same,normalized growth,[79],0.69
same,normalized growth,[80],0.98
same,normalized growth,[81],0.867
same,normalized growth,[82],0.886
same,normalized growth,[83],0.578 (active)
same,normalized growth,[84],0.689
same,normalized growth,[85],0.991
same,normalized growth,[86],0.795
same,normalized growth,[87],0.533 (active)
same,normalized growth,[88],0.63 (active)
same,normalized growth,[89],0.991
same,normalized growth,[90],0.697 (active)
same,normalized growth,[91],0.993
same,normalized growth,[92],1
same,normalized growth,[93],1.01
same,normalized growth,[94],0.996
same,normalized growth,[95],0.991
